Compound activity deposited in PubChem BioAssay by National Center for Advancing Translational Sciences (NCATS).
D1 PAM = human D1 dopamine receptor positive modulation; P21728; HEK293 TREx D1 cells, calcium flux, dopamine EC20 potentiation; potentiation, % at 10 µM; hit rate 0.036% among 360,000; AID 504651; in the data active = potentiation above about 30%; note: 0% is about no effect
Target sequence (P21728 whole entry, looked up): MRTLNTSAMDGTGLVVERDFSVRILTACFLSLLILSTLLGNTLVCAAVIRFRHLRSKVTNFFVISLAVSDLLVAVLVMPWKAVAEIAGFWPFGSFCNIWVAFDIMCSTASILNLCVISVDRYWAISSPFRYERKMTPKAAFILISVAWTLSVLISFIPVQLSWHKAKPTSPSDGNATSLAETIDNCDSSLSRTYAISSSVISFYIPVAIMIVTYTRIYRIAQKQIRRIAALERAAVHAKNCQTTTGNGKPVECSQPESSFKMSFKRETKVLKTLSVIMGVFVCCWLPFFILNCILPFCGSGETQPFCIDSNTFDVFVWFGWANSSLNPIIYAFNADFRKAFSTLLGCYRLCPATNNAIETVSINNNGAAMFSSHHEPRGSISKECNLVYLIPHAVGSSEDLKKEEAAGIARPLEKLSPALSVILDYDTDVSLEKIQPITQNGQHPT
D1 ag = agonists of human D1 dopamine receptor | activation, % at 2 µM | hit rate 1% among 360,000 | P21728 | HEK293 T-REx D1 cells, calcium flux, agonist mode; in the data active = activation above about 30%; note: 0% is about no effect
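Tetracycline-induced HEK293 TREx D1 cells, force-coupled to calcium signalling, were dye-loaded with a no-wash calcium kit. Compound was pin-added after a 10 s baseline. Fluorescence was read kinetically at 1 cycle/s for 180 s, with calcium rises flagged as agonism.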
DRD3 agonist = D3 dopamine receptor (human) agonism | D3R DiscoveRx beta-arrestin cells, luminescence, 90 min | P35462 | max activation, % | hit rate 0.58% among 410,000 | AID 652048; in the data active = max activation above about 30%; note: 0% is about no effect
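Agonist mode: compounds and dopamine controls were applied to plated cells for 90 min at 37 degrees C after an overnight attachment at 1500 cells/well. Luminescent read-out followed 30 - 60 minutes at room temperature with DiscoveRx detection reagent.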
D1 antag = blocks dopamine activation of the human D1 receptor | P21728 | HEK293 TREx D1 cells, calcium flux, dopamine EC80; hits give low values | activity change, negative = inhibition, % at 10 µM | hit rate 3.2% among 360,000; in the data active = activity change below about -30%; note: % is set by controls: 0 for no effect and ±100 for the full control effect
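After overnight tetracycline induction at 30 C, force-coupled D1 HEK293 cells took up a no-wash calcium dye at room temperature. Compounds were added and monitored 180 s, and the response to EC80 dopamine was then recorded.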
D3 antag = D3 dopamine receptor (human) antagonism | P35462 | D3R cells, DiscoveRx beta-arrestin luminescence, antagonist mode; hits give low values | hit rate 2.5% among 360,000 | max response, negative = inhibition, % | AID 652054; in the data active = max response below about -50%; inconclusive = no clear call, values can overlap the other calls; note: % is set by controls: 0 for no effect and ±100 for the full control effect
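Cells expressing the human receptor were seeded at 1500 cells/well, incubated overnight at 37 degrees C in 5% CO2, then exposed to library compounds with dopamine controls for 90 minutes at 37 degrees C before luminescent detection.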
An asterisk follows results filed as active; ? = inconclusive; . = no result given. Only some compounds are listed: those with a hit (about 6% of all), similar ones and a draw of the others.

SMILES	D1 PAM	D1 ag	DRD3 agonist	D1 antag	D3 antag
COc1ccc(-n2c(O)c(/C=N/NS(=O)(=O)c3cc(C)ccc3C)c3ccccc3c2=O)cc1OC	-3.0	69.2*	-6.4	-4.2	-24.4
CCCCn1nnc(NC(=O)c2cc3ccccc3o2)n1	5.8	2.2	-3.6	-36.1*	-8.7
CC1CC(C)(C)Nc2ccc(OC(=O)c3ccco3)cc21 (configuration not stated)	-6.7	12.3	1.6	-13.3	20.8
Cc1ccc(-c2nc3ccccc3c(=O)n2NC(=O)COc2ccccc2)cc1	-3.5	0.6	4.4	-5.0	6.6
Cc1cc(OCC(=O)Nc2ccncc2)ccc1Cl	-2.8	19.6	1.1	-38.5*	-8.6
COC(=O)c1ccccc1NC(=O)N1CCC(N2CCN(Cc3ccc(F)cc3)C(=O)C2=O)CC1	-1.0	-1.2	7.9	-39.1*	.
CC1=CC(=O)C=C(C)C1=NOS(=O)(=O)c1ccccc1	-5.8	13.1	-9.4	-20.7	-56.1*
COCCNc1nc(NCc2cc(-c3ccc(OC)cc3)no2)c2sccc2n1	.	.	18.9	.	19.0
Cn1c(=O)c(=O)n(C)c2cc(S(=O)(=O)CCC(=O)Nc3ccccc3C(F)(F)F)ccc21	.	.	-11.2	.	?
COc1cccc(N2CCN(c3ncnc4c3[nH]c3ccc(F)cc34)CC2C)c1 (configuration not stated)	-8.0	10.7	4.0	-34.9*	-22.9
Cc1cc(OCC(=O)Nc2ccncc2)cc(C)c1Br	-8.9	21.4	6.4	-28.1	0.0
COc1ccc(C(=O)NNC(=O)c2ccc(C(C)(C)C)cc2)cc1	1.1	1.7	18.2	-15.0	10.0
CC(C)CC(O)C(=O)Nc1cc(C(F)(F)F)ccc1Cl (configuration not stated)	3.1	1.4	.	-7.7	.
O=C(O)c1cccc(/C=C2/C[C@@H]3[C@@H](/C=C/[C@@H](O)C4CCCCC4)[C@H](O)C[C@@H]3O2)c1	.	.	-2.1	.	.
COc1ccc(-c2noc(-c3cccc(OC)c3OC)n2)cc1	-4.5	7.9	10.5	-15.2	.
CCn1c(SCC(=O)N2CCCc3ccccc32)nnc1-c1cccs1	-3.5	4.7	5.0	-3.8	-68.0*
CCOC(=O)c1c(C)n(-c2ccccc2)c2ccc(OC(=O)c3ccc(OCC)c(OCC)c3)cc12	0.3	6.5	-16.5	4.1	.
O=C(NCc1nc(-c2ccccc2)no1)c1cccs1	-1.6	3.4	12.3	0.7	17.2
O=C(NCC1CCN(Cc2cccc(Cl)c2)CC1)Nc1ccc(Cl)cc1	-19.0	31.5*	-5.0	-73.3*	-60.7*
CN1CCN(S(=O)(=O)c2cccc(C(=O)Oc3ccc(C(C)(C)C)cc3)c2)CC1	-3.5	6.7	-7.3	-30.2*	-24.7
Clc1cccc2c3c([nH]c12)CCNC3	-9.6	1.9	-44.1	-16.1	-60.1*
COCCCNc1ncnc2c1[nH]c1ccccc12	-4.4	3.7	.	7.2	.
CCCCCc1ccc(OCCCC[n+]2cccc(C)c2)c(CCCCC)c1	-4.2	3.9	-11.8	15.3	-24.9
COc1ccc(NC(=O)Cn2c(=O)cc(C)c3c(C)nn(C)c32)cc1	-4.6	12.6	5.0	-16.5	.
Cc1ccc(NC(=O)c2cccc(C(F)(F)F)c2)cc1NC(=O)c1[nH]cnc1C(N)=O	2.2	1.2	30.7*	.	45.5
SMILES	D1 PAM	D1 ag	DRD3 agonist	D1 antag	D3 antag
COc1ccc(C(=O)NCCOc2cccc(Oc3ccccc3)c2)cc1OC	-5.1	14.5	-3.0	-43.7*	-4.7
COc1ccc(C2/C(=C(/O)c3ccc(C)cc3)C(=O)C(=O)N2CCCN2CCOCC2)cc1 (configuration not stated)	37.3*	-0.2	4.9	-25.4	3.6
CCOC(=O)CNc1nc(Cl)nc(Nc2ccc(C)cc2)n1	-1.1	0.4	-8.1	-2.9	1.4
COc1ccc(/C=N/Nc2cc(C)nc(N3CCOCC3)n2)cc1	-10.7	1.8	32.0*	8.8	22.9
Cc1noc(C)c1S(=O)(=O)NC1CCN(Cc2ccccc2)CC1	-4.3	5.9	2.3	-40.7*	23.0
Cn1c(CN2CCN(C(=O)c3ccccc3Cl)CC2)nc2cc([N+](=O)[O-])ccc21	-3.9	1.8	0.9	-77.0*	9.0
O=C(Oc1c(Cl)cc(Cl)c2cccnc12)c1ccco1	-3.2	0.6	-4.0	-16.1	-123.6*
CC(C)CC1NC(=O)c2cc3ccccc3cc2-n2c1nc1ccc(F)cc1c2=O (configuration not stated)	.	.	-7.4	.	-57.9*
COc1ccc2nc3n(c(=O)c2c1)-c1cc2ccccc2cc1C(=O)NC3Cc1ccc(O)cc1 (configuration not stated)	.	.	-1.6	.	-30.0
